# The whole screen tested about 48,000 compounds, of which about 13,000 (27%) showed an effect of 50% or more. Some of the results follow.
# Tested on: Wolbachia pipientis
# Assay: Anti-Wolbachia Cell-Based Screen
# Format: functional
# Set-up: scale not given: in the data most compounds retested in dose-response had high values
# Details: 5 µM
row,SMILES,Percent Effect [%]
1,CCN(CC)C(=O)c1nc2c(s1)CCN(C(=O)Nc1ccccc1)CC2,97.77
2,Cc1ccc(-c2noc(CN3CCOC(Cn4cncn4)C3)n2)cc1 (stereo not drawn),-2.106
3,CCc1cnc(CNC(=O)N2CCCC(C(=O)NC)C2)s1 (stereo not drawn),-0.4435
4,CCC(C)NC(=O)CS(=O)(=O)Cc1cc(Cl)ccc1OC (stereo not drawn),28.04
5,O=S(=O)(CCCS(=O)(=O)c1ccc2c(c1)OCCCO2)c1ccccc1,-9.516
6,CN(CC(F)(F)F)C(=O)CNC(=O)N1CCCC(N(C)C)C1 (stereo not drawn),95.13
7,COCC1c2c(cnn2C)CCN1Cc1ccoc1 (stereo not drawn),-6.273
8,Cc1nc(-c2ccc(CNS(=O)(=O)N(C)C)cc2)ccc1C(N)=O,115
9,CN1CCCC2(CCN(Cc3cncn3C3CCCCC3)C2)C1=O (stereo not drawn),-0.6007
10,Cc1ccc(CN(C)C(=O)NCC(C)(C)S(C)(=O)=O)s1,-13.6
11,COCc1nc(CNc2cccc(-c3nc(C)c(C)o3)c2)cs1,-0.1423
12,C[C@]1(O)CN(CCO)CC[C@@H]1Oc1cccc(F)c1,120.3
13,COc1ccc(-n2ncc(C(=O)NCC3COC(C)(C)O3)c2N)cc1 (stereo not drawn),-3.479
14,CCc1nnc2n1CCN(CC(=O)Nc1cc(C)on1)C2,-12.71
15,CC(C)CN1Cc2c(C(=O)NC3CC3)ncn2-c2ccccc2S1(=O)=O,24.74
16,Cc1ccc(CN2CC[C@H]3OCC[C@@H](C(=O)NCC4CC4)[C@@H]3C2)o1,-3.1
17,Cc1cc(NC(C)C(=O)NCc2ccccc2)nc(-c2ccncc2)n1 (stereo not drawn),6.15
18,O=C1CC[C@H]2[C@H](CCN2C(=O)C2CCCO2)N1Cc1ccncc1 (stereo partly drawn),9.155
19,O=C1CC(NCc2ccncc2)CN1Cc1cccc(F)c1 (stereo not drawn),-21.37
20,O=S(=O)(Cc1ccccc1)NCC1CCN(c2cnccn2)CC1,-2.116
21,CC(C)CN1C[C@H]2C[C@H](C(=O)N3CCCC3)[C@@H](C1)O2.O=C(O)C(F)(F)F,105.1
22,O=C(CCN1C(=O)CCC1=O)Nc1ccc(Oc2ccc(Cl)cc2)nc1,-10.42
23,CC(=O)N1Cc2ccccc2C[C@H]1C(=O)Nc1ccccn1,-1.208
